Source: PubChem BioAssay AID2284356 (EPA ToxCast)
Records with an inconclusive call do not appear. Activity calls are given as the source filed them. Rule for the calls: active = hit-call score of the fitted dose curve at least 0.9, where 1 is the maximum; inconclusive = response in the unintended direction; inactive = score below 0.9.

target: zebrafish Estrogen Receptor (ER1), esr1 (gene 259252) (UniProt P57717); assay: ATG_zfER1_EcoTox2: Attagene TRANS-FACTORIAL EcoTox-2 HepG2 Assay for zebrafish Estrogen Receptor (ER1)
Sequence (P57717 whole entry, looked up): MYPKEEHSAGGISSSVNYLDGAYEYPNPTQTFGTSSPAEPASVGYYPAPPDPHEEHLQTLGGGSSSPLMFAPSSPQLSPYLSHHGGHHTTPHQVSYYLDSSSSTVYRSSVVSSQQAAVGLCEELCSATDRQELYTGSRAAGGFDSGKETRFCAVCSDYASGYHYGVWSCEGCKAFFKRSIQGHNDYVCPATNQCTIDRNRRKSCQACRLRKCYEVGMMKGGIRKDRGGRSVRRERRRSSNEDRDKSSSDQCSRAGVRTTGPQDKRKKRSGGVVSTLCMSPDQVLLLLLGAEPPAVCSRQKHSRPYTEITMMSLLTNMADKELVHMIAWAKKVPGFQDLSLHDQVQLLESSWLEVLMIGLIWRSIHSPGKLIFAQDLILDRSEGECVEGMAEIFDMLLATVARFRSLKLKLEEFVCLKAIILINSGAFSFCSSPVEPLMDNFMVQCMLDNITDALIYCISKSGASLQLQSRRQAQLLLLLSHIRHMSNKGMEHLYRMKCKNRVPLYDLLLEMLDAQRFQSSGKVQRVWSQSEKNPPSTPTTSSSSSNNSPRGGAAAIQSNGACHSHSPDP
Protocol: ATG_EcoTox2 is a cell-based, multiplexed assay created by modifying the existing Attagene TRANS-FACTORIAL system to include a panel of nuclear receptors from some or all the following species: human (Homo sapiens), african clawed frog (Xenopus laevis), rainbow trout (Oncorhynchus mykiss), japanese medaka (Oryzias latipes), and zebrafish (Danio rerio). The ECOTOX2-FACTORIAL format uses HepG2, a human liver cell line, with measurements taken at 24 hours after chemical dosing in a 24-well plate. ATG_zfER1_EcoTox2 is one of 29 assay components calculated in the ATG_EcoTox2 assay. It is designed to make measurements of mRNA induction, a form of inducible reporter, as detected with fluorescence intensity signals by Reverse transcription polymerase chain reaction (RT-PCR) and Capillary electrophoresis technology.The assay endpoint ATG_zfER1_EcoTox2 was analyzed in the positive analysis fitting direction relative to DMSO as the negative control and baseline of activity. Using a type of inducible reporter, measures of mRNA for gain-of-signal activity can be used to understand the reporter gene at the transcription factor-level as they relate to the gene ER. Furthermore, this assay endpoint can be referred to as a primary readout, because this assay has produced multiple assay endpoints where this one serves a reporter gene function. To generalize the intended target to other relatable targets, this assay endpoint is annotated to the nuclear receptor intended target family, where the subfamily is steroidal.
Human liver HepG2 cells are transiently transfected with multiple reporter transcription units (MRTUs) in 6-well plates using FuGene 6 reagent (Roche; 3 ml FuGene/1 mg DNA). The MRTU constructs are regulated by a cis-regulating element (promoter). Each RTU expresses a GAL4-UAS that regulates the transcription of a nearby target reporter gene sequence. A major difference between the CIS and TRANS system is that in CIS activities of endogenous TFs are measured, whereas the TRANS assay evaluates changes in activities of exogenous, chimeric NR-Gal4 proteins. […] At the end of 24 hour incubation, total RNA was isolated using TriZol reagent (Invitrogen). The isolated RNA is then reverse-transcribed using oligo(dT) primer and Mo-MLV reverse transcriptase (Invitrogen) with DNAse I (Ambion) treatment for 30 min. The one-tenth of the produced cDNA was amplified by PCR using Taq DNA polymerase (Invitrogen) and two reporter sequence-specific primers. The PCR products were fluorescently labeled by primer extension with 6-arboxyfluorescein (6-FAM) 5'-labeled reporter sequence-specific primer (2 min at 95 C, 20 s at 68 C and 10 min at 72 C) and these products were digested with 5U of HpaI (New England Biolabs) for 2h at 37 C. The fragments were purified using Qiaquick PCR columns (Qiagen), analyzed on an ABI 3130xL genetic analyzer (Applied Biosystems) with peak positions identified by using a set of X-rhodamine (ROX)-labeled MapMarker1000 molecular weight standards (BioVentures). The raw capillary electrophoresis data was processed using Attagraph software (Attagene).

Row | SMILES | outcome
1 | CC(C)(Oc1ccc(Cl)cc1)C(=O)O | inactive
2 | C[C@@H]1C[C@H]2[C@@H]3CCC4=CC(=O)C=C[C@]4(C)[C@@]3(F)[C@@H](O)C[C@]2(C)[C@@]1(O)C(=O)COP(=O)(O)O | inactive
3 | CC(C)(Oc1ccc(CCNC(=O)c2ccc(Cl)cc2)cc1)C(=O)O | inactive
4 | CC(C)OC(=O)C(C)(C)Oc1ccc(C(=O)c2ccc(Cl)cc2)cc1 | inactive
5 | Cc1ccc(C)c(OCCCC(C)(C)C(=O)O)c1 | inactive
6 | CC(c1cc2ccccc2s1)N(O)C(N)=O (centres undefined) | inactive
7 | CC(C)(Oc1ccc(C2CC2(Cl)Cl)cc1)C(=O)O (centres undefined) | inactive
8 | C=C(c1ccc(C(=O)O)cc1)c1cc2c(cc1C)C(C)(C)CCC2(C)C | inactive
9 | C[C@]12C=CC(=O)C=C1CC[C@@H]1[C@@H]2C(=O)C[C@@]2(C)[C@H]1CC[C@]2(O)C(=O)CO | inactive
